The structures appear in SMILES notation. “And” between values parts separate entries of the source, which are not always exact repeats. Identical values can stand only once. Records with an inconclusive call do not appear. Entries that show only a call come without a potency. Unmarked numbers belong to inactive results. The source made the active and inactive calls. Calls follow the shape of the dose curve; as a rule, active = well fitted curve in the direction sought with a large enough effect in the repeat runs; inconclusive = weak or mixed curves; inactive = no such curve, though single readings can be large; an effect the other way counts as inactive or inconclusive.
Potency is read from the fitted curve at half-maximal effect.

One test in a line: qHTS RealTime-Glo MT Cell Viability Assay in HEK293 cells - 8 hour (AID 1224887). Also: nearly all actives have a fitted effect of over 50% in size. As to activity change, negative = cytotoxicity: top concentration of the series differs between compounds. The settings on record: RealTime-Glo luminescence; series mostly up to 76.8 µM. A digest of the protocol: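 Measured as luminescence from the same continuously cultured HEK293 wells at successive time points (0, 8, 16, 24, 32, 40 h) after compound addition. Reagent present from seeding; dosing at 5 h; incubation 37 C.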
In general terms: In qHTS, concentration-response curves come from the screen itself.
As to `N#Cc1ccc(N(CC(N)=O)CC(F)(F)F)cc1C(F)(F)F`, the Potency result is “inactive”.

On to `CCCCn1cc[n+](C)c1.[Cl][Fe-]([Cl])([Cl])[Cl]`, for which the Potency entry is “inactive”.

For `CN1C2CCC(C)(C)C1CC(OC(=O)C(O)(c1cccs1)c1cccs1)C2` (stereo not drawn), the Potency entry is “inactive”.

`O=C(O)[C@H](O)[C@@H](O)C(=O)O`: the Potency entry was “inactive”.

On to `ClC1=C(Cl)[C@]2(Cl)[C@H]3[C@H]([C@@H]4C=C[C@H]3C4)[C@@]1(Cl)C2(Cl)Cl`, for which the Potency is 43.6 µM (active) and 38.9 µM (active).

Regarding `CCNc1nc(NC(C)C(C)C)nc(SC)n1` (stereo not drawn), the Potency result is “inactive”.

`[Cl-].[Cl-].[Cl-].[Yb+3]`: the Potency result was “inactive”.

For `CCN(CC)CCc1c[nH]c2ccccc12`, the Potency entry was “inactive”.

Take `O=C(O)CCCCCCNC1c2ccccc2CCc2ccccc21`: the Potency result was “inactive”.

With `C#CCO`, the Potency entry is “inactive”.

Regarding `CCn1cc[n+](C)c1` (tested in a mixture with another compound), the Potency result is “inactive”.

Consider `CC(=O)[O-].CC(=O)[O-].O.O.[Zn+2]`, for which the Potency result was “inactive”.

`Clc1cc(Cl)c(-c2cc(Cl)c(Cl)cc2Cl)cc1Cl`: the Potency entry is “inactive”.

Take `O=S(=O)(O)F`: the Potency entry is “inactive”.

For the compound `COC(=O)/C=C(\C)OP(=O)(OC)OC`, the Potency entry is “inactive”.

With `CN=C=O`, the Potency entry is “inactive”.

In the case of `CNN`, the Potency result is “inactive”.

Regarding `CC[C@H](C)[C@H]1O[C@]2(C=C[C@@H]1C)C[C@@H]1C[C@@H](C/C=C(\C)[C@@H](O[C@H]3C[C@H](OC)[C@@H](O[C@H]4C[C@H](OC)[C@@H](NC)[C@H](C)O4)[C@H](C)O3)[C@@H](C)/C=C/C=C3\CO[C@@H]4[C@H](O)C(C)=C[C@@H](C(=O)O1)[C@]34O)O2`, the Potency is 8.71 µM (active).

With `O=[N+]([O-])c1ccccc1-c1ccccc1`, the Potency entry was “inactive”.

For `COc1c2c(cc3c1OCO3)CCN(C)C2`, the Potency entry is “inactive”.

`BrCC(Br)(Br)Br`: the Potency was 16.1 µM (active).

Regarding `CCC[CH2][Sn]([CH2]CCC)([CH2]CCC)[CH2]CCC`, the Potency is 11 µM (active).

In the case of `O=[N+]([O-])c1cc(C(F)(F)F)c(Cl)c([N+](=O)[O-])c1Nc1ncc(C(F)(F)F)cc1Cl`, the Potency was 5.49 µM (active).

On to `CCCCN(CCCC)C(=S)[S-].CCCCN(CCCC)C(=S)[S-].[Ni+2]`, for which the Potency entry was “inactive”.

For the compound `CCCCn1cc[n+](C)c1` (tested in a mixture with another compound), the Potency result was “inactive”.

Regarding `CCC(C)Br` (stereo not drawn), the Potency entry is “inactive”.

Turning to `C[N+]1(C)[C@@H]2CC[C@H]1CC(OC(=O)C(CO)c1ccccc1)C2` (stereo partly drawn), the Potency entry is “inactive”.

Consider `CCCCc1ccccc1`, for which the Potency result is “inactive”.

Take `NC(=O)C(Cl)Cl`: the Potency result is “inactive”.

Take `COP(=S)(OC)Oc1ccc([N+](=O)[O-])c(C)c1`: the Potency entry is “inactive”.

Take `CNC(=O)Oc1cc(C)cc(C(C)C)c1`: the Potency entry is “inactive”.

For `CN`, the Potency result was “inactive”.

For `CCNS(=O)(=O)C(F)(F)C(F)(F)C(F)(F)C(F)(F)C(F)(F)C(F)(F)C(F)(F)C(F)(F)F`, the Potency entry was “inactive”.

Consider `[F][Sn]([c]1ccccc1)([c]1ccccc1)[c]1ccccc1`, for which the Potency was 1.74 µM (active).

In the case of `Clc1c(Cl)c(Cl)c(Cl)c(Cl)c1Cl`, the activity change, negative = cytotoxicity was 4.5% [at 6.97 µM].

Turning to `Nc1nc(N)c(N)c(N)n1`, the Potency result was “inactive”.

As to `Fc1ccc(C(OCCN2CCN(CCCc3ccccc3)CC2)c2ccc(F)cc2)cc1`, the Potency was 16.9 µM (active).

In the case of `CCN(CC)C(=O)N[C@@H]1C=C2c3cccc4[nH]cc(c34)C[C@@H]2N(C)C1`, the Potency result was “inactive”.

Regarding `O=C1C2(Cl)C3(Cl)C4(Cl)C(Cl)(Cl)C5(Cl)C3(Cl)C1(Cl)C5(Cl)C24Cl` (stereo not drawn), the Potency is 34.1 µM (active) and 46.9 µM (active).

Another test in a line: A CellTox Green Cytotoxicity Assay to monitor cytotoxicity in HEK293 cells - 16 hour (AID 1224888). Also: nearly all actives have a fitted effect of over 35% in size. The note with it: CellTox Green fluorescence; series mostly up to 76.8 µM. A digest of the protocol: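 Homogeneous no-lysis format: HEK293 cell suspension mixed with CellTox Green reagent, seeded, incubated 5 h at 37 C/5% CO2, then dosed by pintool with compound in DMSO.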
As to `N#Cc1ccc(N(CC(N)=O)CC(F)(F)F)cc1C(F)(F)F`, the Potency entry was “inactive”.

As for `CCCCn1cc[n+](C)c1.[Cl][Fe-]([Cl])([Cl])[Cl]`, the Potency result is “inactive”.

`CN1C2CCC(C)(C)C1CC(OC(=O)C(O)(c1cccs1)c1cccs1)C2` (stereo not drawn): the Potency result is “inactive”.

With `O=C(O)[C@H](O)[C@@H](O)C(=O)O`, the Potency entry is “inactive”.

Regarding `ClC1=C(Cl)[C@]2(Cl)[C@H]3[C@H]([C@@H]4C=C[C@H]3C4)[C@@]1(Cl)C2(Cl)Cl`, the Potency is 54.9 µM (active) and 49 µM (active).

Regarding `CCNc1nc(NC(C)C(C)C)nc(SC)n1` (stereo not drawn), the Potency entry is “inactive”.

On to `[Cl-].[Cl-].[Cl-].[Yb+3]`, for which the Potency entry was “inactive”.

Turning to `CCN(CC)CCc1c[nH]c2ccccc12`, the Potency result was “inactive”.

On to `O=C(O)CCCCCCNC1c2ccccc2CCc2ccccc21`, for which the Potency result was “inactive”.

On to `C#CCO`, for which the Potency entry is “inactive”.

Turning to `CCn1cc[n+](C)c1` (tested in a mixture with another compound), the Potency entry was “inactive”.

As to `CC(=O)[O-].CC(=O)[O-].O.O.[Zn+2]`, the Potency entry was “inactive”.

With `Clc1cc(Cl)c(-c2cc(Cl)c(Cl)cc2Cl)cc1Cl`, the Potency entry was “inactive”.

For `O=S(=O)(O)F`, the Potency entry was “inactive”.

Take `COC(=O)/C=C(\C)OP(=O)(OC)OC`: the Potency result was “inactive”.

`CN=C=O`: the Potency entry is “inactive”.

With `CNN`, the Potency entry was “inactive”.

As to `CC[C@H](C)[C@H]1O[C@]2(C=C[C@@H]1C)C[C@@H]1C[C@@H](C/C=C(\C)[C@@H](O[C@H]3C[C@H](OC)[C@@H](O[C@H]4C[C@H](OC)[C@@H](NC)[C@H](C)O4)[C@H](C)O3)[C@@H](C)/C=C/C=C3\CO[C@@H]4[C@H](O)C(C)=C[C@@H](C(=O)O1)[C@]34O)O2`, the Potency was 15.5 µM (active).

Turning to `O=[N+]([O-])c1ccccc1-c1ccccc1`, the Potency result was “inactive”.

`COc1c2c(cc3c1OCO3)CCN(C)C2`: the Potency result is “inactive”.

For the compound `BrCC(Br)(Br)Br`, the Potency result was “inactive”.

With `CCC[CH2][Sn]([CH2]CCC)([CH2]CCC)[CH2]CCC`, the Potency is 24.5 µM (active).

For the compound `O=[N+]([O-])c1cc(C(F)(F)F)c(Cl)c([N+](=O)[O-])c1Nc1ncc(C(F)(F)F)cc1Cl`, the Potency was 49 µM (active).

Consider `CCCCN(CCCC)C(=S)[S-].CCCCN(CCCC)C(=S)[S-].[Ni+2]`, for which the Potency entry was “inactive”.

Turning to `CCCCn1cc[n+](C)c1` (tested in a mixture with another compound), the Potency entry is “inactive”.

As to `CCC(C)Br` (stereo not drawn), the Potency entry was “inactive”.

Regarding `C[N+]1(C)[C@@H]2CC[C@H]1CC(OC(=O)C(CO)c1ccccc1)C2` (stereo partly drawn), the Potency result is “inactive”.

In the case of `CCCCc1ccccc1`, the Potency entry is “inactive”.

Take `NC(=O)C(Cl)Cl`: the Potency entry is “inactive”.

As to `COP(=S)(OC)Oc1ccc([N+](=O)[O-])c(C)c1`, the Potency entry was “inactive”.

As to `CNC(=O)Oc1cc(C)cc(C(C)C)c1`, the Potency entry is “inactive”.

As to `CN`, the Potency entry is “inactive”.

Regarding `CCNS(=O)(=O)C(F)(F)C(F)(F)C(F)(F)C(F)(F)C(F)(F)C(F)(F)C(F)(F)C(F)(F)F`, the Potency entry was “inactive”.

As to `[F][Sn]([c]1ccccc1)([c]1ccccc1)[c]1ccccc1`, the Potency was 6.16 µM (active).

As for `Clc1c(Cl)c(Cl)c(Cl)c(Cl)c1Cl`, the activity change is -13.4% [at 6.97 µM, hits give high values].

For the compound `Nc1nc(N)c(N)c(N)n1`, the Potency is 55.2 µM (active).

Turning to `Fc1ccc(C(OCCN2CCN(CCCc3ccccc3)CC2)c2ccc(F)cc2)cc1`, the Potency is 21.3 µM (active).

For the compound `CCN(CC)C(=O)N[C@@H]1C=C2c3cccc4[nH]cc(c34)C[C@@H]2N(C)C1`, the Potency result is “inactive”.

On to `O=C1C2(Cl)C3(Cl)C4(Cl)C(Cl)(Cl)C5(Cl)C3(Cl)C1(Cl)C5(Cl)C24Cl` (stereo not drawn), for which the Potency was 42.9 µM (active) and 52.6 µM (active).

Source of the values: PubChem BioAssay (Tox21).
